Drawing on PubChem BioAssay, this text covers inhibition for 39 compounds.

As a reminder, the inhibition is the relative decrease from the control value, in per cent.

The nature of this assay: inhibitors of PAF-induced NFkB signaling in CF airway cells, dose response, cell-based, uHTS hits, panel, cytotoxicity readout (AID 624344). The note with it: CF bronchial epithelial cells, PAF-induced NFkB reporter inhibition, with PAF, run 1; at 79 µM (top of the series) unless noted.
For `CC(=O)Oc1ccccc1C(=O)Oc1ccc(/C=N/n2cnnc2)cc1`, the inhibition was determined as 106%.

Consider `Cc1ccc(C(=O)Nc2cccc(C(F)(F)F)c2)cc1NC(=O)c1cnnc2ccccc12`, for which the inhibition was 105%.

With `NC(=O)c1cc2ccc(O)cc2oc1=Nc1ccccc1`, the inhibition came out at 92.3%.

Consider `COc1ccccc1NC(=O)c1cc2c(CO)cnc(C)c2oc1=Nc1ccc(OC)c(OC)c1`, for which the inhibition came to 73.4%.

On to `CCOC(=O)C1=C(C)Nc2ccccc2N=C1NC(=O)c1oc2ccccc2c1COC`, for which the inhibition is 90.5%.

Regarding `COc1ccc(CNc2nn3c(-c4cccc(C(=O)N(C)C)c4)cnc3s2)cc1`, the inhibition was 113%.

`c1csc(CNc2ncnc3ccc(-c4ccoc4)cc23)c1`: the inhibition was 105%.

As to `CC(=O)Nc1ccc(Nc2nc(-c3sc(NC(C)=O)nc3C)cs2)cc1`, the inhibition is 103%.

As for `O=C(c1ccc(O)c(Br)c1)c1cc(Br)ccc1O`, the inhibition turned out to be 105%.

Consider `CC(C)CNC(=O)c1coc(=O)c(Br)c1`, for which the inhibition came out at 86%.

On to `Cc1nc([N+](=O)[O-])c(Sc2nc3ccc([N+](=O)[O-])cc3[nH]2)n1Cc1ccccc1`, for which the inhibition was determined as 101%.

Regarding `COc1cccc(/C=N/n2c(C3CCCCC3)n[nH]c2=S)c1`, the inhibition worked out at 97.2%.

As for `COc1cccc(NC(=O)CN(C)CC(=O)Nc2ccc(C)c([N+](=O)[O-])c2)c1`, the inhibition amounted to 80.7%.

Turning to `c1nc(NCc2ccc3c(c2)OCO3)c2cc(-c3ccoc3)ccc2n1`, the inhibition was 102%.

Take `O=C(N/N=C/c1ccccc1Cl)c1[nH]c2ccc(Br)cc2c1-c1ccccc1`: the inhibition was 105%.

Consider `NC(N)=NN=C(c1ccc(F)cc1)c1ccc(C(F)(F)F)cc1`, for which the inhibition is 108%.

Regarding `CCc1ccc(Nc2n[n+](-c3ccccc3)c(-c3c(Cl)cccc3Cl)s2)cc1`, the inhibition was 116%.

As to `CC(C)C[C@@H]1NC(=O)[C@H](Cc2ccccc2)N(C)C(=O)[C@H](C)NC(=O)c2ccccc2NC(=O)[C@H](Cc2ccc(O)cc2)N(C)C1=O`, the inhibition turned out to be 102%.

`CCCCN(CCCC)c1ncnc2nc[nH]c12`: the inhibition stood at 102%.

Consider `Cc1ccc(C(=O)c2cc([N+](=O)[O-])ccc2N2CCCCC2)c(C)c1`, for which the inhibition was found to be 79.4%.

With `O=C(c1nnsc1S(=O)c1ccc(Cl)cc1)N1CCOCC1` (centres undefined), the inhibition is 95.6%.

Turning to `O=C(NCCCSc1ccccc1)c1cc(Br)ccc1O`, the inhibition was found to be 110%.

As for `COc1cc2c(Cc3ccccc3)cncc2cc1O`, the inhibition amounted to 107%.

Take `CCOC(=O)Cc1nnc2c(Nc3ccc(Cl)cc3)nc3nonc3n12`: the inhibition turned out to be 110%.

Consider `Cc1ccnc(NC(=O)CCCOc2cc(=O)n(C)c3ccccc23)c1`, for which the inhibition worked out at 105%.

As for `CC(C)OC(=O)c1cccc(C(=O)Nc2cccc(NC(=O)c3cccc(C(=O)OC(C)C)n3)n2)n1`, the inhibition is 103% [at 9.88 µM].

For `CCN(CC(=O)Nc1ccc(OC)cc1)C(=O)c1cc(-c2cccs2)nn1-c1ccccc1`, the inhibition is 99.6%.

Turning to `CCN1CCN(Cc2ccc(NC(=O)c3ccc(C)c(NC(=O)c4csc(-c5ccncc5)n4)c3)cc2C(F)(F)F)CC1`, the inhibition was 107%.

With `CN(c1cccc(Cl)c1)S(=O)(=O)c1cccc(C(=O)Nc2nc3ccccc3[nH]2)c1`, the inhibition worked out at 102%.

On to `O=C(Nc1ccc(Oc2ccc(NC(=O)Nc3ccc([N+](=O)[O-])cc3)cc2)cc1)Nc1ccc([N+](=O)[O-])cc1`, for which the inhibition amounted to 101%.

Turning to `Cc1ccc(S(=O)(=O)Nc2nc3ccccc3nc2Nc2cccc(S(=O)(=O)N3CCCC3)c2)cc1`, the inhibition was found to be 94.9%.

`CCOC(=O)/C=c1/s/c(=C\c2c(OC)ccc3ccccc23)c(=O)n1CC(=O)NCC1CCCO1` (centres undefined): the inhibition was -195%.

`Cc1cc2cc(CCNC(=O)C(=O)c3c[nH]c4ccccc34)c(=O)[nH]c2cc1C`: the inhibition was 94.2%.

With `COc1ccccc1Cn1c(=O)c2ccccc2n2c(Sc3ncnc4sccc34)nnc12`, the inhibition was determined as 101%.

Take `FC(F)Sc1ccc(NC(=S)NCC2CCCCC2)cc1`: the inhibition came out at 106%.

Turning to `C=C(C)[C@@H]1CCC2(C(=O)O)CC[C@]3(C)[C@H](CC[C@@H]4[C@@]5(C)CCC(=O)C(C)(C)[C@@H]5CC[C@]43C)[C@@H]12` (some centres undefined), the inhibition is 86.7%.

With `CC1(Cc2ccc(F)cc2)C(=O)Nc2ccc(-c3cccnc3)cc21` (centres undefined), the inhibition turned out to be 98.2%.

With `C=C1C(=O)[C@]23C[C@H]1CC[C@H]2[C@]1(C)[C@@H](OC(C)=O)CC[C@@](C)(C(=O)O)[C@H]1C[C@@H]3O`, the inhibition stood at 97.6%.

As for `Nc1cc2c(cc1Br)-c1ccccc1C2=NO`, the inhibition was determined as 93.5%.
